# In PubChem BioAssay (NCATS):
# Several values for one entry are separate records, joined by “and”; a condition that tells them apart may be missing. Equal entries are not always repeated. A number with no mark means an inactive call. Results filed as inconclusive are left out. The source holds several records for some structures; these can differ, active in one and inactive in another. Activity calls are given as the source filed them. Unless noted, calls come from the whole dose curve; as a rule, active = well fitted curve in the direction sought with a large enough effect; inconclusive = small, poorly fitted or top-dose-only effect, or another doubt; inactive = no such curve, though single readings can be large; an effect the other way counts as inactive or inconclusive.
# Legend:
# Tov112D = experiment: Primary qHTS to identify gynecologic anti-cancer compounds using libraries of approved drugs and bioactive compounds (AID 1345084); conditions: Gynecologic cancer cell panel viability, ATPlite luminescence, 48 h; series mostly up to 57.5 µM; note: nearly all actives have a fitted effect of over 55% in size; note: potency is the fitted concentration of half-maximal effect
# Method in brief: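 Five-point cytotoxicity, 48 h drug exposure at 37 C, 5% CO2, on cells seeded 16 h beforehand. ATP content read by ATPlite luminescence.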
# [1] = Drug repurposing screens with cells derived from glioblastoma tumor samples (AID 1345199); conditions: GBM patient neurospheres viability, ATP luminescence, 48 h; note: nearly all actives have a fitted effect of over 40% in size; note: potency is the fitted concentration of half-maximal effect; for activity, negative = cell killing: % is set by controls: 0 for no effect and ±100 for the full control effect
# Method in brief: (§1)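 Four patient lines of CD133+ GBM neurospheres were screened at several concentrations; hits were retested in those lines plus three slower-growing GBM lines, using 48-hour treatment and ATP-based viability.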
# astro = experiment: as above; conditions: viability, ATP luminescence, 48 h; series mostly up to 45.9 µM
# Method in brief: as §1
# [2] = target: Nuclear receptor subfamily 1 group I member 2 (Rattus norvegicus) (UniProt Q9R1A7); experiment: qHTS assay for small molecule activators of the rat pregnane X receptor (rPXR) signaling pathway (AID 651751; call rule not given here; note: 0% is about no effect); conditions: rPXR reporter cells, luciferase (One-Glo), 24 h
# Sequence of Nuclear receptor subfamily 1 group I member 2 (Rattus norvegicus) (Q9R1A7 whole entry, looked up): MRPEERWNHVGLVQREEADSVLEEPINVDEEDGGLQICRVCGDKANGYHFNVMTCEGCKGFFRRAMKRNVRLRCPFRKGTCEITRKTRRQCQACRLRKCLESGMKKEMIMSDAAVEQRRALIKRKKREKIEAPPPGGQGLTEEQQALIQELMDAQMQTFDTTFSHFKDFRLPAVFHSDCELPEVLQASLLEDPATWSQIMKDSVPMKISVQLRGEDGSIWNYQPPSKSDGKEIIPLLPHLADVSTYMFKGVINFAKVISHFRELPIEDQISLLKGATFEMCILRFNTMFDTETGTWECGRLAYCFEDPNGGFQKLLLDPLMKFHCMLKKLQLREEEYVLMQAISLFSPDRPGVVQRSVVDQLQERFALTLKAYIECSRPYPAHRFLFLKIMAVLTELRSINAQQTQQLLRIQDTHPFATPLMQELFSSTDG
# [3] = qHTS assay for small molecule activators of the human pregnane X receptor (PXR) signaling pathway (AID 720659; call rule not given here; note: 0% is about no effect); conditions: DPX-2 HepG2 CYP3A4-luciferase, 24 h; series mostly up to 92.3 µM
# [4] = at 45.9 µM (top of the series), tumour line B
# [5] = at 45.9 µM (top of the series), tumour line D
# [6] = at 46 µM (top of the series), tumour line A
# [7] = at 46.1 µM (top of the series), tumour line C
# [8] = at 20 µM (top of the series), tumour line C
# [9] = at 21.2 µM (top of the series), tumour line B
smiles,measurement,setting,value
NC[C@H](O)c1ccc(O)c(O)c1,Potency,Tov112D,inactive
same,"activity, negative = cell killing",[1]; [4],-10.5%
same,"activity, negative = cell killing",[1]; [5],-7.44%
same,"activity, negative = cell killing",[1]; [6],-26.2%
same,"activity, negative = cell killing",[1]; [7],-17.3%
same,Potency,astro,inactive
same,max response,[2],2.15%
same,outcome,[3],inactive
CNC[C@H](O)c1cccc(O)c1,Potency,Tov112D,inactive
same,"activity, negative = cell killing",[1]; [4],-2.77%
same,"activity, negative = cell killing",[1]; [5],6.94%
same,"activity, negative = cell killing",[1]; [7],-5.24%
same,Potency,astro,inactive
same,max response,[2],1.25%
same,outcome,[3],inactive
CS(=O)(=O)c1ccc(C(=O)Nc2ccc(Cl)c(-c3ccccn3)c2)c(Cl)c1,Potency,Tov112D,inactive
CC(C)NCC(O)COc1ccc(COCCOC(C)C)cc1 (configuration not stated),Potency,Tov112D,inactive
same,"activity, negative = cell killing",[1]; [4],-9.69% and -16.2%
same,"activity, negative = cell killing",[1]; [5],1.75% and -24.1%
same,"activity, negative = cell killing",[1]; [7],-2.09% and 0.649%
same,Potency,[1]; tumour line A,11.2 µM (active)
same,Potency,astro,inactive
CCCC(CCC)C(=O)O,Potency,Tov112D,inactive
same,"activity, negative = cell killing",[1]; [4],-7.18%
same,"activity, negative = cell killing",[1]; [5],-10.3%
same,"activity, negative = cell killing",[1]; [6],-15.5%
same,"activity, negative = cell killing",[1]; [7],0.524%
same,Potency,astro,inactive
same,outcome,[3],inactive
NS(=O)(=O)c1cc2c(cc1Cl)NC=NS2(=O)=O,Potency,Tov112D,inactive
same,"activity, negative = cell killing",[1]; [4],-4.14%
same,"activity, negative = cell killing",[1]; [5],-10.8%
same,"activity, negative = cell killing",[1]; [7],23.2%
same,Potency,astro,inactive
same,max response,[2],-2.2%
CC(=O)Oc1ccccc1C(=O)O,Potency,Tov112D,inactive
same,"activity, negative = cell killing",[1]; [5],-4.86%
same,"activity, negative = cell killing",[1]; [6],-15.2%
same,"activity, negative = cell killing",[1]; [7],-19.2%
same,Potency,astro,inactive
same,max response,[2],-0.967% and 1.6% and -0.848%
same,outcome,[3],inactive
O=C1CCCC2=C1C(c1[nH]ncc1Cl)N=C(Nc1nc3ccccc3o1)N2 (configuration not stated),Potency,Tov112D,inactive
NC(N)=NC(=O)c1nc(Cl)c(N)nc1N,Potency,Tov112D,inactive
same,"activity, negative = cell killing",[1]; [5],-15.1%
same,"activity, negative = cell killing",[1]; [6],18.9%
same,"activity, negative = cell killing",[1]; [7],-11.2%
same,Potency,astro,inactive
same,outcome,[3],inactive
Cc1[nH]c(=O)c(C#N)cc1-c1ccc2nccn2c1,Potency,Tov112D,inactive
same,"activity, negative = cell killing",[1]; [4],-4%
same,"activity, negative = cell killing",[1]; [5],0.316%
same,"activity, negative = cell killing",[1]; [6],-27%
same,"activity, negative = cell killing",[1]; [7],-6.47%
same,Potency,astro,inactive
CCOC(=O)C1=C[C@]2(CC)CCCN3CCc4c(n1c1ccccc41)[C@@H]32,Potency,Tov112D,inactive
same,"activity, negative = cell killing",[1]; [4],-28.2% and -25.8%
same,Potency,[1]; tumour line A,4.47 µM (active)
same,Potency,[1]; tumour line D,10 µM (active)
same,Potency,astro,inactive
CCc1ccc(CCOc2ccc(CC3SC(=O)NC3=O)cc2)nc1 (configuration not stated),Potency,Tov112D,inactive
same,"activity, negative = cell killing",[1]; [4],-10.3%
same,"activity, negative = cell killing",[1]; [5],-17.6%
Cc1cc(SCc2sc(-c3ccc(C(F)(F)F)cc3)nc2C)ccc1OCC(=O)O,Potency,Tov112D,inactive
Cn1cnc([N+](=O)[O-])c1Sc1ncnc2nc[nH]c12,Potency,Tov112D,5.62 µM (active) and 7.08 µM (active)
same,"activity, negative = cell killing",[1]; [4],-21.8%
same,"activity, negative = cell killing",[1]; [7],-41.7%
same,Potency,[1]; tumour line A,2.51 µM (active)
same,max response,[2],-0.454% and -2.45%
same,outcome,[3],inactive
CCC(C)(C)C(=O)O[C@H]1C[C@@H](C)C=C2C=C[C@H](C)[C@H](CC[C@@H]3C[C@@H](O)CC(=O)O3)[C@H]21,Potency,Tov112D,inactive
same,"activity, negative = cell killing",[1]; [8],-22.9%
same,"activity, negative = cell killing",[1]; [9],-19.9%
same,Potency,[1]; tumour line A,0.891 µM (active)
same,Potency,astro,3.55 µM (active)
O=C1CCC(N2C(=O)c3ccccc3C2=O)C(=O)N1 (configuration not stated),Potency,Tov112D,inactive
same,"activity, negative = cell killing",[1]; [4],-4.2%
same,"activity, negative = cell killing",[1]; [5],-2.61%
same,"activity, negative = cell killing",[1]; [6],-6.31%
same,"activity, negative = cell killing",[1]; [7],3.21%
same,Potency,astro,inactive
same,max response,[2],1.73%
same,outcome,[3],inactive
Nc1nc2c(ncn2COCCO)c(=O)[nH]1,Potency,Tov112D,inactive
same,"activity, negative = cell killing",[1]; [8],-13.6%
same,"activity, negative = cell killing",[1]; [9],-4.96%
same,"activity, negative = cell killing","[1]; at 21.3 µM (top of the series), tumour line A",-33.2%
same,Potency,astro,inactive
N[C@@H]1CONC1=O,Potency,Tov112D,inactive
same,"activity, negative = cell killing",[1]; [4],-2.69%
same,"activity, negative = cell killing",[1]; [5],4.98%
same,"activity, negative = cell killing",[1]; [6],-17.4%
same,"activity, negative = cell killing",[1]; [7],-0.848%
same,Potency,astro,inactive
CCCc1nn(C)c2c(=O)[nH]c(-c3cc(S(=O)(=O)N4CCN(C)CC4)ccc3OCC)nc12,Potency,Tov112D,inactive
same,"activity, negative = cell killing",[1]; [4],-8.65%
same,"activity, negative = cell killing",[1]; [5],-23.3%
same,"activity, negative = cell killing",[1]; [7],12.9%
same,Potency,[1]; tumour line A,22.4 µM (active)
same,Potency,astro,inactive
CC(C[N+](C)(C)C)OC(N)=O (configuration not stated),Potency,Tov112D,inactive
same,"activity, negative = cell killing",[1]; [4],-0.814%
same,"activity, negative = cell killing",[1]; [5],5.66%
same,"activity, negative = cell killing",[1]; [6],-20.4%
same,"activity, negative = cell killing",[1]; [7],5.23%
same,Potency,astro,inactive
O=c1n(CCCN2CCN(c3cccc(Cl)c3)CC2)nc2ccccn12,Potency,Tov112D,inactive
same,"activity, negative = cell killing",[1]; [8],-4.25%
same,"activity, negative = cell killing",[1]; [9],-8.69%
same,"activity, negative = cell killing","[1]; at 21.2 µM (top of the series), tumour line D",3.95%
same,Potency,astro,inactive
CCn1cc(C(=O)O)c(=O)c2cc(F)c(N3CCNC(C)C3)c(F)c21 (configuration not stated),Potency,Tov112D,inactive
same,"activity, negative = cell killing",[1]; [4],-18.8% and -6.47%
same,"activity, negative = cell killing",[1]; [5],-1.92% and -11.9%
same,"activity, negative = cell killing",[1]; [6],-14% and -29.8%
same,"activity, negative = cell killing",[1]; [7],-19.8% and -7.41%
same,Potency,astro,inactive
